The sample as a whole holds a higher share of hits than the screen did.
Pf Dd2 growth – Plasmodium falciparum Dd2 growth inhibition | P. falciparum Dd2 growth, SYBR Green, 72 h | Potency, µM (top dose mostly 28.9 µM), for the others: at the top dose activity, negative = inhibition, hits mostly inhibitors | hit rate 4.3% among 120,000 | AID 1347417; active = well fitted inhibition curve with a large enough effect;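 note: plate controls were DMSO vehicle for no effect and reference drug for full effect; nearly all actives have a fitted effect of over 65% in size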
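Infected erythrocytes (Dd2, 0.3% parasitemia, 2.5% hematocrit final) are added to compound in RPMI-1640/Albumax II medium, grown 72 h at 37C in low oxygen, then lysed with saponin/Triton-X containing SYBR Green and read by fluorescence.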
* = called active by the depositor; i = inactive; [ ] = dose if it differs, or a comment. Potency is the fitted concentration of half-maximal effect.

SMILES	Pf Dd2 growth
COc1ccc2c(CNCCc3ccco3)c(C(=O)O)n(Cc3ccccc3)c2c1	-12%
CCc1nc(CN2CCN(Cc3ccc(C)o3)C(CCO)C2)c(C)[nH]1 (stereo unspecified)	-10%
COC(=O)[C@@H]1Cc2c([nH]c3ccccc23)[C@H]2C[C@H](NCCNC(C)=O)C[C@@H](c3ccc(C(F)(F)F)cc3)N21	-1%
CCN(CC)CCn1c(=N)n(CCOc2ccccc2Cl)c2ccccc21	4.5µM*
O=C(Cn1ccnc1)N1CCc2c(n(CCOc3ccccc3)n(-c3ccccc3)c2=O)C1	45%
COc1ccc(-c2noc(-c3nnn(-c4ccc(C(C)C)cc4)c3C)n2)cc1OC	8.9µM*
Cc1ncsc1C1N(C2CCN(C(=O)NC3CCCCC3)CC2)C(=O)C12CCCC2 (stereo unspecified)	-5%
Cc1nn(CC(=O)NC2CC(c3nnc(CN(C)C)n3C)C2)c(C)c1Cl (stereo unspecified)	-9%
CCOc1ccccc1NC(=O)c1sc2nc(-c3ccc(OC)cc3)ccc2c1N	16%
COc1ccc(-c2nccc3c(=O)cc(N(C)C)oc23)cn1	14%[44.1 µM]
COc1ccc(Nc2cc(C(=O)NCCCN(C)C3CCCCC3)c3ccccc3n2)cc1	5.6µM*
Cc1cccc(CNC(=O)Cn2c(-c3cccs3)cc3ccccc32)c1	11µM*
O=C(Nc1ccccc1)N1CCC(Oc2ccccc2-c2nc(-c3cnccn3)no2)C1 (stereo unspecified)	i
COc1cccc(C(=O)N2CC(=O)N(c3ccc(C)cc3)CC2C)c1OC (stereo unspecified)	-13%
COc1cccc(CCC(=O)N(C)C2CCc3nnc(C)n3CC2)c1 (stereo unspecified)	i
CCNC(=O)N1CC(C(=O)NC(C)c2ccccc2)CC(c2ccc(F)c(C)c2)C1 (stereo unspecified)	i
COc1ccc(-c2noc(CC3CCN(C(=O)COc4cccc(C)c4)CC3)n2)cc1	-10%
COc1cccc(N2C(=O)[C@@H]3C[C@@H](NC(=O)CSC)CCN3C2=O)c1	28%[44.1 µM]
CC1(C)[C@H](Cc2cc(COc3ccccc3)on2)C[C@@H]1NC(=O)C1CCCC1	i
O=C1NCCCCCN(C(=O)NC2CCCCC2)[C@H]2CCCC[C@@H]12	17%
Cc1ccccc1C(=O)Nc1cccc(NC(=O)c2ccc(C(C)(C)C)cc2)c1	13µM*
O=C(c1cccc(OC(F)(F)F)c1)N1CCCC1c1nncn1Cc1ccncc1 (stereo unspecified)	-1%
O=C1NCCCCCCN(S(=O)(=O)Cc2ccccc2F)[C@H]2CCC[C@@H]12	-4%
COc1ccc(C(=O)N2CCOC(CCCC(C)C)C2)o1 (stereo unspecified)	-23%
CCN(CCCNC(=O)c1cc(Nc2ccccc2OC)nc2ccccc12)c1cccc(C)c1	11µM*
SMILES	Pf Dd2 growth
Cc1ccc(NC(=O)c2c(NC(=O)Cc3ccccc3)sc3c2CCC3)cc1	32%
CCN(Cc1noc(C2CCC2)n1)C(=O)C1CCN(c2ccccc2)C1=O (stereo unspecified)	-7%
CCOc1ccc2c(n1)CCN(C(=O)Nc1cc(C)ccc1C)C2	-15%
O=C1NC(C(=O)Nc2ccccc2)Cn2cccc21 (stereo unspecified)	-22%
CC(CNC(=O)Cn1c(-c2cccs2)cc2ccccc21)c1ccccc1 (stereo unspecified)	11µM*
CCCN(C)c1nccnc1OC1CCN(C(=O)c2ccc(F)cc2)C1 (stereo unspecified)	10µM*
COc1ccc(C(=O)N2CCCC(n3cc(-c4nc(C)no4)nn3)C2)cc1F (stereo unspecified)	-1%
Cc1c(CN2CCC(c3nnc(CN(C)C)n3C)CC2)cc(C#N)n1C	-6%
COC(=O)[C@@H]1Cc2c([nH]c3ccccc23)[C@H]2C[C@@H](NCCc3cnc[nH]3)C[C@@H](c3ccccc3F)N21	i
COCc1nc(CCNC(=O)NC2CCCCC2)no1	-1%
CC1(C)CNC(=O)c2nc(CC3CCCCN3C3CCCC3)[nH]c2C1 (stereo unspecified)	3%
COCC(=O)N1CCN(C(=O)c2cccnc2)C[C@H]1C(=O)N[C@@H](CC1CCCCC1)C(N)=O	12%
C=Cc1ccc(Cn2c(C(=O)O)c(CNCc3ccccc3)c3ccc(OC)cc32)cc1	11µM*
O=C1CC2(CCN(CC3CCCCC3)CC2)Oc2cc(Cl)ccc21	1.4µM*
COc1ccc2c(c1)OCC(CNC(=O)CN1CCOCC1)C2 (stereo unspecified)	-6%
C[C@@H](NCc1ccc(F)cc1)c1onc(-c2ccc(Cl)cc2)c1C(=O)O	15%[44.1 µM]
O=C(CCc1ccccc1)N1CCC2(CC1)N=C(c1cccc(Br)c1)NO2	-20%
O=C(c1ccncc1)N1CCCC(c2noc(COc3ccccc3)n2)C1 (stereo unspecified)	8%
Cc1cccc(NC(=O)N2CCC3(CC2)CC(N2CCOCC2)CCO3)c1 (stereo unspecified)	i
COc1cccc(CC(=O)NC2CCN(C(=O)N3CC4CC(C3)[C@H]3CCCC(=O)N3C4)CC2)c1 (stereo partly specified)	30%
CCCCNC(=O)CC(c1ccc(OC)cc1OC)c1c[nH]c2c(CC)cccc12 (stereo unspecified)	i

Source: PubChem
